Source: PubChem BioAssay (Tox21)
Inconclusive results are not listed. A call without a number means that no potency is given here. Calls of active or inactive are those of the source. Calls come from the whole dose curve; as a rule, active = well fitted inhibition curve with a large enough effect in the repeat runs; inconclusive = weak or mixed curves; inactive = flat fitted curve, though single readings scatter.

Assay: qHTS assay to identify small molecule HDAC inhibitors (AID 1259364); note: nearly all actives have a fitted effect of over 45% in size
Conditions: HCT-116 HDAC-Glo I/II luminescence, 2 h; series mostly up to 92.4 µM
Source text: U.S. Tox21 Program National Center for Advancing Translational Sciences [NCATS] NIH Chemical Genomics Center [NCGC] U.S. Environmental Protection Agency [EPA] National Institutes of Environmental Health Sciences [NIEHS] National Toxicology Program [NTP] U.S. Food and Drug Administration [FDA] Tox21 Assay Overview: Histone deacetylases (HDACs) are a group of epigenetic enzymes that regulate gene expression by histone deacetylation. HDACs are capable of introducing epigenetic modifications and such aberrations contribute to the onset and progression of several human diseases, thus making HDACs a popular therapeutic target. For identifying endogenous class I/II HDAC inhibitors a homogenous, luminogenic HDAC I/II cell based assay was used to measure the relative activity of class I and II HDACs from cells. Wild type HCT-116 cells were used to screen Tox21 libraries for identifying class I/II HDAC inhibitors.
Tox21 Assay Protocol Summary: HCT-116 cells were dispensed at 1,500 per well in 5uL of culture medium into white solid bottom 1536-well plates (Greiner Bio-One, Monroe, NC) using a Multidrop Combi (Thermo Scientific, Waltham, MA) dispenser. The assay plates were incubated at 37 C and 5% CO2 for an overnight, and then 23nL of compounds dissolved in DMSO and positive control were transferred using a Pintool station (Wako, San Diego, CA). The assay plates were incubated at 37C and 5% CO2 for 2hr. After compound treatment, 4uL of HDAC-Glo reagent (Promega Corporation, Madison, WI) was added to each well of the assay plates using Flying Reagent Dispenser (FRD, Aurora Discovery, San Diego, CA) and incubated the assay plates at room temperature for 30min. The luminescence signal was quantified using a ViewLux plate reader (Perkin Elmer, Shelton, CT).
Potency is the fitted concentration of half-maximal effect.

Compound | Potency
C=CCc1ccc(OC)c(OC)c1 | inactive
O=C1c2ccccc2CCc2ccccc21 | 27.9 µM (active)
N[C@H](Cc1c[nH]c2ccccc12)C(=O)O | inactive
CCO[Si](CCCN)(OCC)OCC | inactive
CC(C)OC(=O)COc1ccc(Cl)cc1Cl | inactive
CN(C)c1ccc(Cc2ccc(N(C)C)cc2)cc1 | inactive
CCCCCCCCCCCC(=O)OC | inactive
C=C(C)[C@H]1CC=C(C)C(=O)C1 | inactive
CC(=O)OCc1ccccc1 | inactive
CC(CCO)CC(C)(C)C (stereo not given) | inactive
CC(O)CC(C)(C)O (stereo not given) | inactive
COC(=O)c1cccnc1 | inactive
COc1ccc(CCC(C)=O)cc1 | inactive
Nc1nc(N)nc(-c2ccccc2)n1 | inactive
c1ccc2c(c1)Cc1ccccc1-2 | inactive
CC(=O)c1ccc(O)cc1 | inactive
Cc1ccc2ncccc2c1 | inactive
CCCCCCCCCCO | inactive
COc1ccc([N+](=O)[O-])cc1N | inactive
C=C(C)CNCC | inactive

Compound | Potency
CCNc1ccccc1 | inactive
CN(C)CCOC(=O)COc1ccc(Cl)cc1 | inactive
NCCCCCCN | inactive
COc1ccc(OC)cc1 | inactive
CCNC(=S)NCC | inactive
CC(=O)CC(C)(C)O | inactive
CCOC(=O)n1ccn(C)c1=S | inactive
CC(C)CCCCCCCOC(=O)CCCCC(=O)OCCCCCCCC(C)C | inactive
Cc1ccc([N+](=O)[O-])cc1S(=O)(=O)O | inactive
NC(=S)NNC(N)=S | inactive
CCOCCOCCOCCO | inactive
C=CC(C)CCCC(C)(C)O (stereo not given) | inactive
COc1ccccc1OCC(O)CO (stereo not given) | inactive
C[Si]1(C)O[Si](C)(C)O[Si](C)(C)O[Si](C)(C)O1 | inactive
C[C@]12CC[C@@H]3c4ccc(O)cc4CC[C@H]3[C@@H]1C[C@@H](O)[C@@H]2O | inactive
CC(C)(C)c1cc(Cc2cc(C(C)(C)C)c(O)c(C(C)(C)C)c2)cc(C(C)(C)C)c1O | inactive
CSc1ccc(Cl)cc1 | inactive
C=C(C)C(=O)OCC(C)C | inactive
C=Cc1ccc(C)cc1 | inactive
O=S(=O)(O)c1ccccc1 | inactive
